{
  "source": "paper PMC7862700",
  "about": "“An all-to-all approach to the identification of sequence-specific readers for epigenetic DNA modifications on cytosine”",
  "test_in_all_cases": "DAPPL (digital affinity profiling via proximity ligation, sequencing); 10 mM Tris-HCl pH 7.5, 50 mM NaCl, 1 mM DTT, 4% glycerol, room temperature, 30 min; GST-TFs on glutathione beads, 16-mer random dsDNA library, 0.1% formaldehyde crosslink after washing; high values mean tight binding",
  "settings_in_all_cases": "protein: recombinant; tags: N-terminal GST; dsDNA, one strand shown",
  "key": {"[1]": {"biological_target": "T1, ELK1 (Homo sapiens, UniProt P19419 1-428)", "T1 sequence": "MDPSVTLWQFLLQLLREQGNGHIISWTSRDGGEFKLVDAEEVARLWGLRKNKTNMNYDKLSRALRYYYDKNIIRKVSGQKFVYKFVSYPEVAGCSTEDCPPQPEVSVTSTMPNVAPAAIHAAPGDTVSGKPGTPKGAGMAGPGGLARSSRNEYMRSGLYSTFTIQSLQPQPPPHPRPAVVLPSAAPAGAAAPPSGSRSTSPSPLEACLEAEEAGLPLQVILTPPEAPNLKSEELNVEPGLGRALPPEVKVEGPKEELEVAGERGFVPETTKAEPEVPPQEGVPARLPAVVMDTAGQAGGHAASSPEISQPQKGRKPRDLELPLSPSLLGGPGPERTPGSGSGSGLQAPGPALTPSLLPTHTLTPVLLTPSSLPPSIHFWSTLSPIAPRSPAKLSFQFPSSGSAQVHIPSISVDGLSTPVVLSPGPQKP", "in_short": "(§1)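 Sequencing on an Illumina NextSeq500 followed washing, crosslinking with 0.1% formaldehyde, proximity ligation (BsaI/T4 ligase, 1 h, 37 °C) and PCR amplification of pools that had been incubated for 30 min at room temperature with 200 nmole of a random double-stranded 16-mer DNA library in Tris/NaCl/DTT/glycerol buffer. Each pool held DNA-barcoded human transcription factors, expressed in yeast as GST fusions and captured on glutathione beads, plus a tag-only sample. Binding signal is a hexamer's read frequency for a factor divided by its frequency in the tag-only sample.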"}, "[2]": {"biological_target": "T2, ERG (Homo sapiens, UniProt P11308 1-479)", "T2 sequence": "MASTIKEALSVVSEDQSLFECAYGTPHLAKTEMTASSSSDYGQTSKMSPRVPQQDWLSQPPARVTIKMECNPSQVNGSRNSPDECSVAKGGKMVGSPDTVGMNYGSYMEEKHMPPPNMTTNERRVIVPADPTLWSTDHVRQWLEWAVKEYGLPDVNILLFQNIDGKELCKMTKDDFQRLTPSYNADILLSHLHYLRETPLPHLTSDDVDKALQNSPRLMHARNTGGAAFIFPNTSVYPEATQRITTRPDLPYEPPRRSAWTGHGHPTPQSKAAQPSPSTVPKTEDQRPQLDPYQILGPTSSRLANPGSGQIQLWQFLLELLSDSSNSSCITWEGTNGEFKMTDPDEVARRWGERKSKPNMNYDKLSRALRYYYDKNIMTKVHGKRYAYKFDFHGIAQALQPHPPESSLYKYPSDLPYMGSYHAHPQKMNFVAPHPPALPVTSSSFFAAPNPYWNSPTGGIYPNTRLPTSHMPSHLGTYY", "in_short": "as §1"}, "[3]": {"biological_target": "ELF1 (Homo sapiens, UniProt P32519 1-619)", "sequence (P32519 whole entry)": "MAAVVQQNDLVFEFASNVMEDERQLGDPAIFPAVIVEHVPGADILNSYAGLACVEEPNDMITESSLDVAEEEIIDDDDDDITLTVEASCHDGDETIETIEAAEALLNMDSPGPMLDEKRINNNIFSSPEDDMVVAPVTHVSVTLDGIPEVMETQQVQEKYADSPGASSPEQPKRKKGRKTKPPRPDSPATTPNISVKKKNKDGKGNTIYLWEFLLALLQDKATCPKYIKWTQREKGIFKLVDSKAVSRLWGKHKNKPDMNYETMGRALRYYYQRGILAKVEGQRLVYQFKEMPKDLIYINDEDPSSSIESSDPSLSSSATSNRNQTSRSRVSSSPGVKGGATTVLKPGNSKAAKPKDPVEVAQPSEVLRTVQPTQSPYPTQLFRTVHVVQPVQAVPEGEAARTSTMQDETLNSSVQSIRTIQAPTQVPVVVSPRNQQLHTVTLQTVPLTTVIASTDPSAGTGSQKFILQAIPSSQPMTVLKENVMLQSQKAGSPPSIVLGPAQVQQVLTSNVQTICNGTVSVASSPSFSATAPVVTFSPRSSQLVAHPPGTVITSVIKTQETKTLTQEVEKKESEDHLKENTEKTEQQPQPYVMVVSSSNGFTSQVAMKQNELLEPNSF", "in_short": "as §1"}, "[4]": {"biological_target": "T3, EHF (Homo sapiens, UniProt Q9NZC4 1-300)", "T3 sequence": "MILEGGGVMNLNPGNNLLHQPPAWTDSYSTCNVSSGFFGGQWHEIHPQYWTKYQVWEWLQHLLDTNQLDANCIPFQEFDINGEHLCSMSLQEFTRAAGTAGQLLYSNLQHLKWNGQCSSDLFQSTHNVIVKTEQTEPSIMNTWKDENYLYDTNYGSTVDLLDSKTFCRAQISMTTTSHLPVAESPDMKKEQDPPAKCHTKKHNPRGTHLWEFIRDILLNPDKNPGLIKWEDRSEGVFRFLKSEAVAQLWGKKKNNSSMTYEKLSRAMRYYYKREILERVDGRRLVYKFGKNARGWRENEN", "in_short": "as §1"}, "[5]": {"biological_target": "SPIB (Homo sapiens, UniProt Q01892 1-262)", "sequence (Q01892 whole entry)": "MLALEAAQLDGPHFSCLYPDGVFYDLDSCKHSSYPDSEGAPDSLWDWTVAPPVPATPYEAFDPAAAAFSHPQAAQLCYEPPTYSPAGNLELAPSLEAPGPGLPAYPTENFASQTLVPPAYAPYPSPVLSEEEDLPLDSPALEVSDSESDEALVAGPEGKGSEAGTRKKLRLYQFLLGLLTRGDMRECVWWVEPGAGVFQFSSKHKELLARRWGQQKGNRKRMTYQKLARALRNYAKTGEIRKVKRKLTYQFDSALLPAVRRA", "in_short": "as §1"}, "[6]": {"biological_target": "ETV5 (Homo sapiens, UniProt P41161 1-510)", "sequence (P41161 whole entry)": "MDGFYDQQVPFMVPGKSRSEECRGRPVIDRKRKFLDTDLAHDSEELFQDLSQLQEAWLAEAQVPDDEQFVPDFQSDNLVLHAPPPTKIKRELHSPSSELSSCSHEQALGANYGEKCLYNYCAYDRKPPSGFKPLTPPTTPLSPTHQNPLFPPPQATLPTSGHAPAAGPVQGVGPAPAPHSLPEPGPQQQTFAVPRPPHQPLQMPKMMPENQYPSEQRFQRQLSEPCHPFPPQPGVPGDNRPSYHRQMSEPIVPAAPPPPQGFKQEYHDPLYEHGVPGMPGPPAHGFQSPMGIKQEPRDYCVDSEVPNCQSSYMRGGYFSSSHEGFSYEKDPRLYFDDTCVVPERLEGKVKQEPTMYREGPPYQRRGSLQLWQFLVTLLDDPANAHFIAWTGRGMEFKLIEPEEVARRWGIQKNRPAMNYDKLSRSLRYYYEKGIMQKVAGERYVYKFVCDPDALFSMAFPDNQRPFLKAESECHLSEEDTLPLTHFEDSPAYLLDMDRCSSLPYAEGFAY", "in_short": "as §1"}, "[7]": {"biological_target": "ELF4 (Homo sapiens, UniProt Q99607 1-663)", "sequence (Q99607 whole entry)": "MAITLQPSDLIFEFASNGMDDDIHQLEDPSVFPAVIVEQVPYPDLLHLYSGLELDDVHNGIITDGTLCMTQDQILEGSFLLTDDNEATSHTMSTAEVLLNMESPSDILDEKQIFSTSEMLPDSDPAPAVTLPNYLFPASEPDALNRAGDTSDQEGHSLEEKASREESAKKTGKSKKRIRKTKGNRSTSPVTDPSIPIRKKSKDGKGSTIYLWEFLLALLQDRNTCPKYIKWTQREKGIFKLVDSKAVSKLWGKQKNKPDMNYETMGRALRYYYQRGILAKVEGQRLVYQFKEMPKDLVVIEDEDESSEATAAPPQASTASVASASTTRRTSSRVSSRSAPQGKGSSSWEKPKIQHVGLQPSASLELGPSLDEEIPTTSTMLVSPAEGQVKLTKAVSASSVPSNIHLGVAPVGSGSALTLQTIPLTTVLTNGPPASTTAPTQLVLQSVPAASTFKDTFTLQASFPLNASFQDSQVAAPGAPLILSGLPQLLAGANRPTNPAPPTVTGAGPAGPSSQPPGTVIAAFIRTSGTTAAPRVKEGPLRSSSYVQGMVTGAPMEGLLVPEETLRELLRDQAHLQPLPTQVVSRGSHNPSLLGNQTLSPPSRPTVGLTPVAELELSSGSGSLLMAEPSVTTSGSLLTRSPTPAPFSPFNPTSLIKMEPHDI", "in_short": "as §1"}, "[8]": {"biological_target": "T4, ELK4 (Homo sapiens, UniProt P28324-2 1-405)", "T4 sequence": "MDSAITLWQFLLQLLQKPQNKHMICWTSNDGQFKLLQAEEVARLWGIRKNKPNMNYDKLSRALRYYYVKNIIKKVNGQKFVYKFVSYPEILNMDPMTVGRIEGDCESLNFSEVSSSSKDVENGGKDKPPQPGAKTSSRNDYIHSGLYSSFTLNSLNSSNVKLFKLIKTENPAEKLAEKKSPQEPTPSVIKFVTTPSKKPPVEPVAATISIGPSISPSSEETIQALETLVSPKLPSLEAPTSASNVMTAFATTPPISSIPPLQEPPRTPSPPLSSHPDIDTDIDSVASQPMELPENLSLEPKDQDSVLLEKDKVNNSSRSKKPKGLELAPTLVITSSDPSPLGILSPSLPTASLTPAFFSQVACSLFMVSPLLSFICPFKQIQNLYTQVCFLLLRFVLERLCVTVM", "in_short": "as §1"}, "[9]": {"biological_target": "T5, ETV2 (Homo sapiens, UniProt O00321 1-342)", "T5 sequence": "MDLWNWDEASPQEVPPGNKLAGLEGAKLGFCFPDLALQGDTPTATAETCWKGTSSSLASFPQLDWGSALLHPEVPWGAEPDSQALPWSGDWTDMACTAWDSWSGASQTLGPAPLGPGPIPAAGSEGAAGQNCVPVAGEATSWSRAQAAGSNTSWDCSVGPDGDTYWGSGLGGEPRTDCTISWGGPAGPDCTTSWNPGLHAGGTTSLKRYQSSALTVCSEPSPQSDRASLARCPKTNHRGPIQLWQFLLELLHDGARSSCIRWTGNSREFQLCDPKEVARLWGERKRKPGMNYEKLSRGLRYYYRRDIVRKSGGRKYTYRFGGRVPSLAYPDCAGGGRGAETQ", "in_short": "as §1"}, "[10]": {"biological_target": "ETV1 (Homo sapiens, UniProt P50549 1-477)", "sequence (P50549 whole entry)": "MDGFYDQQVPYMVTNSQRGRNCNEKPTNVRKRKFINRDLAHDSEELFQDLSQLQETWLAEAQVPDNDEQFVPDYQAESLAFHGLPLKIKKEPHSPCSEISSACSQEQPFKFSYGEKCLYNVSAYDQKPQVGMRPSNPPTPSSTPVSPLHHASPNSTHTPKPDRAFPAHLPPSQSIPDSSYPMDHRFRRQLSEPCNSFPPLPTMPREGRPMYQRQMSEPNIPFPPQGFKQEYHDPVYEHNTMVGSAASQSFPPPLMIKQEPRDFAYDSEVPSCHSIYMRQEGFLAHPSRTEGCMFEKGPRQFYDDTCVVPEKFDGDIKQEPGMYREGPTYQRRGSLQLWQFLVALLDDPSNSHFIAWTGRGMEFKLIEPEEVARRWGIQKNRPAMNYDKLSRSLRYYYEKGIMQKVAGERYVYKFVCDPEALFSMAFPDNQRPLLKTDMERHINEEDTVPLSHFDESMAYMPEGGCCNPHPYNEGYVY", "in_short": "as §1"}, "[11]": {"biological_target": "T6, ERF (Homo sapiens, UniProt P50548 1-548)", "T6 sequence": "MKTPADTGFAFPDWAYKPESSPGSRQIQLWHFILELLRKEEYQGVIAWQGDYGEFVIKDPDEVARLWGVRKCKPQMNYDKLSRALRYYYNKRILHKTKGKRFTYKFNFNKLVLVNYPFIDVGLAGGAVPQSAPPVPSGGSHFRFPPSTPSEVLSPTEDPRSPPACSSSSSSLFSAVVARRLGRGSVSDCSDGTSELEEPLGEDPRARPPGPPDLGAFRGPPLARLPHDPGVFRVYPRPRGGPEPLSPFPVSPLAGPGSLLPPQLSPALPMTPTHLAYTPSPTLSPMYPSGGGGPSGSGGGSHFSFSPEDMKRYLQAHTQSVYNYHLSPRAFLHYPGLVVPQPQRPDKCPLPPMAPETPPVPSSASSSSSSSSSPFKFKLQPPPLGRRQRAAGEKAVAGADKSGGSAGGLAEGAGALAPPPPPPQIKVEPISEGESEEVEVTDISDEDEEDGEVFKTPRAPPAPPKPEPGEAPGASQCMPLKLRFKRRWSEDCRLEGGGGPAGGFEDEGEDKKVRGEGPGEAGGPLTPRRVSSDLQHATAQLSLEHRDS", "in_short": "as §1"}, "[12]": {"biological_target": "T7, ETV3L (Homo sapiens, UniProt Q6ZN32 1-361)", "T7 sequence": "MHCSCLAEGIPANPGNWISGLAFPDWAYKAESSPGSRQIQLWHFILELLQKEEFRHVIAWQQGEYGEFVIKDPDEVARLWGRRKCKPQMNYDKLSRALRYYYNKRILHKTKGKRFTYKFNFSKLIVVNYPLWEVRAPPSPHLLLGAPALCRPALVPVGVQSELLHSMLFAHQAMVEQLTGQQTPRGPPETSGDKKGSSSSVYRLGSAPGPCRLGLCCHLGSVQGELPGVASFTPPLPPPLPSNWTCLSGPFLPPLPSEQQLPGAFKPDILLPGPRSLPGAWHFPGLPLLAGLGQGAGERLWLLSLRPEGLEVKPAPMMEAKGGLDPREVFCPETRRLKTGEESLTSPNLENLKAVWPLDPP", "in_short": "as §1"}, "[13]": {"biological_target": "T8, ETS2 (Homo sapiens, UniProt P15036 1-469)", "T8 sequence": "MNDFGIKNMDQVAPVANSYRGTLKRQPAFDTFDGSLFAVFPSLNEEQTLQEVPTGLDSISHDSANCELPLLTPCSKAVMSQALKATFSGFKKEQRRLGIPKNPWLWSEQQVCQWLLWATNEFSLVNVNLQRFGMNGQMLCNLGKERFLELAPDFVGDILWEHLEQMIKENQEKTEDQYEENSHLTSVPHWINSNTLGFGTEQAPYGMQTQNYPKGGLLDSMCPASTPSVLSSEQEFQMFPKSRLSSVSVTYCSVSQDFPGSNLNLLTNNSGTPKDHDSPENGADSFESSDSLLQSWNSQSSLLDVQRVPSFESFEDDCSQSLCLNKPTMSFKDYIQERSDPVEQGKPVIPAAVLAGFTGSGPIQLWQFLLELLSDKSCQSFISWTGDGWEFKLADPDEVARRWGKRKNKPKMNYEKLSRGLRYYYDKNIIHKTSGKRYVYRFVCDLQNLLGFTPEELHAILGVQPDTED", "in_short": "as §1"}, "[14]": {"biological_target": "T9, SPDEF (Homo sapiens, UniProt O95238 1-335)", "T9 sequence": "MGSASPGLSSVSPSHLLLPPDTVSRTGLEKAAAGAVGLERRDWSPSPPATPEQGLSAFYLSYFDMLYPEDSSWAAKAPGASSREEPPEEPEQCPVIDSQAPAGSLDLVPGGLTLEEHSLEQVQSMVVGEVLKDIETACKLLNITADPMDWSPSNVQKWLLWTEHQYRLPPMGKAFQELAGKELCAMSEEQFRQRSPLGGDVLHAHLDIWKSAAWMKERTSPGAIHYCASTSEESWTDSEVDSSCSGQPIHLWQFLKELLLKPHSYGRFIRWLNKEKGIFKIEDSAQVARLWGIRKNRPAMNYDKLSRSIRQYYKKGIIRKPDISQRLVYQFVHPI", "in_short": "as §1"}, "[15]": {"biological_target": "T10, ETV7 (Homo sapiens, UniProt Q9Y603 1-341)", "T10 sequence": "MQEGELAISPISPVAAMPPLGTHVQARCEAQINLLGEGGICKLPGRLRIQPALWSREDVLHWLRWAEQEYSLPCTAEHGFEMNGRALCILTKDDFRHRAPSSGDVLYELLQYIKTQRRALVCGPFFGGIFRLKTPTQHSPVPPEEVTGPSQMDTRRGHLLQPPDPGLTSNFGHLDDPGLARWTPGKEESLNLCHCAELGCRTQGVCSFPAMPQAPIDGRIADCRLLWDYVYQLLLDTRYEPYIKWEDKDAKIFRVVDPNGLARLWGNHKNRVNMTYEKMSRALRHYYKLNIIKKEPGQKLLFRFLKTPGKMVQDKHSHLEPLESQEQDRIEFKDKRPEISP", "in_short": "as §1"}, "[16]": {"biological_target": "T11, ETV3 (Homo sapiens, UniProt P41162-2 1-143)", "T11 sequence": "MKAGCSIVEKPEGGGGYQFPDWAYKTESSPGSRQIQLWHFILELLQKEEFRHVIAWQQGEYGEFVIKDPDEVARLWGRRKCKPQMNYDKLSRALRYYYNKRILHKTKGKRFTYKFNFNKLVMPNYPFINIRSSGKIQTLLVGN", "in_short": "as §1"}, "[17]": {"biological_target": "ETV6 (Homo sapiens, UniProt P41212 1-452)", "sequence (P41212 whole entry)": "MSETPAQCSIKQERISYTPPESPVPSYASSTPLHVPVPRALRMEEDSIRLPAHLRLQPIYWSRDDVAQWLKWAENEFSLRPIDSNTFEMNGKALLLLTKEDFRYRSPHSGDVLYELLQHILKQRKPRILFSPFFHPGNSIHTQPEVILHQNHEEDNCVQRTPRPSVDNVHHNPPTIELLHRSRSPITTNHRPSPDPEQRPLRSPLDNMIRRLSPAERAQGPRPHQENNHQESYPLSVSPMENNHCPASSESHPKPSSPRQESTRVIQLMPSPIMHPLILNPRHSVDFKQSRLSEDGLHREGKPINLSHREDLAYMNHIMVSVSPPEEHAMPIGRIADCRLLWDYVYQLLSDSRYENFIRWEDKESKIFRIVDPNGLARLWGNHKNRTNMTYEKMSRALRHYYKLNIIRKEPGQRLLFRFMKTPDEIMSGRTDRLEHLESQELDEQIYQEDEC", "in_short": "as §1"}},
  "data": [
    {"sequence": "CATGTT", "values": [
      {"measurement": "binding signal", "setting": "[1]", "value": "1.07 fold enrichment (6-mer frequency, TF over GST control)"},
      {"measurement": "binding signal", "setting": "[2]", "value": "1.04 fold enrichment (6-mer frequency, TF over GST control)"},
      {"measurement": "binding signal", "setting": "[3]", "value": "1.06 fold enrichment (6-mer frequency, TF over GST control)"},
      {"measurement": "binding signal", "setting": "[4]", "value": "1.03 fold enrichment (6-mer frequency, TF over GST control)"},
      {"measurement": "binding signal", "setting": "[5]", "value": "1.03 fold enrichment (6-mer frequency, TF over GST control)"},
      {"measurement": "binding signal", "setting": "[6]", "value": "1.03 fold enrichment (6-mer frequency, TF over GST control)"},
      {"measurement": "binding signal", "setting": "[7]", "value": "1.05 fold enrichment (6-mer frequency, TF over GST control)"},
      {"measurement": "binding signal", "setting": "[8]", "value": "1.1 fold enrichment (6-mer frequency, TF over GST control)"},
      {"measurement": "binding signal", "setting": "[9]", "value": "1.11 fold enrichment (6-mer frequency, TF over GST control)"},
      {"measurement": "binding signal", "setting": "[10]", "value": "1.15 fold enrichment (6-mer frequency, TF over GST control)"},
      {"measurement": "binding signal", "setting": "[11]", "value": "1.05 fold enrichment (6-mer frequency, TF over GST control)"},
      {"measurement": "binding signal", "setting": "[12]", "value": "1.06 fold enrichment (6-mer frequency, TF over GST control)"},
      {"measurement": "binding signal", "setting": "[13]", "value": "1.01 fold enrichment (6-mer frequency, TF over GST control)"},
      {"measurement": "binding signal", "setting": "[14]", "value": "1.02 fold enrichment (6-mer frequency, TF over GST control)"},
      {"measurement": "binding signal", "setting": "[15]", "value": "1.1 fold enrichment (6-mer frequency, TF over GST control)"},
      {"measurement": "binding signal", "setting": "[16]", "value": "1.12 fold enrichment (6-mer frequency, TF over GST control)"},
      {"measurement": "binding signal", "setting": "[17]", "value": "1.1 fold enrichment (6-mer frequency, TF over GST control)"}
    ]}
  ]
}
